The values below come from PubChem BioAssay (Tox21).

Results filed as inconclusive are left out. The source made the active and inactive calls. Calls follow the shape of the dose curve; as a rule, active = well fitted activation curve with a large enough effect in the signal ratio in the repeat runs (not every such curve was filed as active); inconclusive = weak or mixed curves, or effect the other way; inactive = flat fitted curve, though single readings scatter; the % refers to the signal ratio.
% is scaled to controls: 0 for no effect and ±100 for the full control effect.

The assay is described as follows: qHTS assay to identify small molecule agonists of the endoplasmic reticulum stress response signaling pathway (AID 1159516). To be noted: ESRE-bla HeLa, ER stress beta-lactamase reporter, 5 h; series mostly up to 61 µM; activation: at the top concentration. An excerpt:
National Center for Advancing Translational Sciences [NCATS]
NIH Chemical Genomics Center [NCGC]
U.S. Environmental Protection Agency [EPA]
National Institutes of Environmental Health Sciences [NIEHS]
National Toxicology Program [NTP]
U.S. Food and Drug Administration [FDA]
Endoplasmic Reticulum (ER) plays an important role in cellular signaling, protein folding/maturation, stress response, lipid biosynthesis, calcium storage and release etc. Under stress conditions, proteins in ER misfold or unfold, and leading to the expression of ER stress responsive genes. ER stress has been associated with a variety of pathophysiological conditions such as cancer, inflammation, neurodegenerative diseases, diabetes, ischemic heart disease etc. To identify the compounds that induce ER stress response, an ER stress reporter cell line, CellSensor ESRE-bla HeLa (Life Technologies, Carlsbad, CA) containing a beta-lactamase reporter gene under control of the Endoplasmic reticulum Stress Response Element (ESRE) was used to screen Tox21 10K compound library.
Tox21 Assay Protocol Summary:
ESRE-bla HeLa cells were dispensed at 1,500 cells/6 uL of assay medium per well into black wall/clear-bottom 1536-well plates using a Multidrop Combi (ThermoFisher Scientific, Waltham, MA) dispenser. After the assay plates were incubated at 37 C and 5% CO2 for an overnight, 23 nL of compounds dissolved in DMSO, positive controls or DMSO only was transferred to the assay plate by a Pintool station (Kalypsys, San Diego, CA). The assay plates were incubated at 37 C and 5% CO2 for 5 hr. One uL of LiveBLAzer B/G FRET substrate (Life Technologies) was added using a Flying Reagent Dispenser (Aurora Discovery, San Diego, CA) and the plates were incubated at room temperature for 2 hr. Fluorescence intensity (405 nm excitation, 460 nm and 530 nm emissions) was measured using an Envision plate reader (PerkinElmer, Shelton, CT).
As for `CC(CC(C#N)(c1ccccc1)C(C)C)N(C)C` (stereo not given), the “activation” value is 1.28% (inactive).
To `C[C@H]1C[C@H]2[C@@H]3CCC4=CC(=O)C=C[C@]4(C)[C@@]3(F)[C@@H](O)C[C@]2(C)[C@@]1(O)C(=O)COP(=O)(O)O` belongs -1.59% (inactive).
In the case of `Nc1ncnc2c1ncn2[C@@H]1O[C@H](CO)[C@@H](O)[C@H]1O`, the “activation” value is -2.68% (inactive).
Consider `CC1(COc2ccc(CC3SC(=O)NC3=O)cc2)CCCCC1` (stereo not given), for which the “activation” value is -4.92% (inactive).
Under `C1=COCCC1` stands 1.55% (inactive); under `CCCCCCCCC(=O)OCC(C)OC(=O)CCCCCCCC` (stereo not given), -2.84% [at 78.8 µM] (inactive).
To `COc1cc(CNC(=O)CCCC/C=C/C(C)C)ccc1O` belongs -1.29% (inactive); to `O=C1OC(=O)C2CC=CCC12` (stereo not given), 0.383% [at 78.8 µM] (inactive); to `O=C(Cl)c1cc(Cl)cc(Cl)c1`, 3.76% [at 78.8 µM] (inactive).
To `COc1ccc(/C=C/c2cc(OC)cc(=O)o2)cc1` belongs -0.729% (inactive).
For the compound `COC(=O)C(C)(C)C`, the “activation” value was -2.07% [at 78.8 µM] (inactive).
`N#Cc1ccc(CC(=O)c2cccc(C(F)(F)F)c2)cc1`: the “activation” value is -0.524% (inactive).
Under `O=C(O)c1cccnc1Nc1cccc(C(F)(F)F)c1` stands -8.93% (inactive).
To `COc1ccc(C(=O)c2ccc(C)cc2)c(O)c1` belongs -3.71% [at 78.8 µM] (inactive).
Under `S=c1[nH][nH]c(=S)s1` stands 0.256% (inactive); under `OCCCO`, 1.11% [at 78.8 µM] (inactive); under `CCOc1ccc2c(c1)C(C)CC(C)(C)N2` (stereo not given), 1.77% (inactive).
For `CCC[Si](OC)(OC)OC`, the “activation” value was 5.81% (inactive).
Under `CC(=O)Nc1cccc(N)c1` stands 0.577% [at 78.8 µM] (inactive).
With `CC(O)CN` (stereo not given), the “activation” value was -0.78% (inactive).
Under `COc1ccc(/C=C/S(=O)(=O)NC(=O)c2ccc(C)cc2Cl)cc1` stands -0.42% (inactive); under `Cc1ccc(Cl)c(OCC(O)CNC(C)(C)C)c1` (stereo not given), 3.54% (inactive).
As for `Nc1nc(Cl)nc2c1ncn2[C@H]1C[C@H](O)[C@@H](CO)O1`, the “activation” value is -1.3% (inactive).
Consider `CC(C)CCCCCOC(=O)CS`, for which the “activation” value is -0.11% (inactive).
In the case of `FC1(F)C(F)(F)C(F)(F)C2(F)C(F)(C1(F)F)C(F)(F)C(F)(F)C1(F)C(F)(F)C(F)(F)C(F)(F)C(F)(F)C12F` (stereo not given), the “activation” value is 2.95% (inactive).
To `O=C(OCCN1CCOCC1)c1cccnc1Nc1cccc(C(F)(F)F)c1` belongs -0.764% (inactive); to `Cc1ccc(NC(=O)c2ccc(CN3CCN(C)CC3)cc2)cc1Nc1nccc(-c2cccnc2)n1`, -2.64% (inactive).
To `CC(=O)Nc1ccccc1O` belongs -2.49% (inactive); to `Clc1nc2ccccc2nc1Cl`, -6.54% [at 78.8 µM] (inactive); to `O=Cc1ccc([N+](=O)[O-])cc1`, -3.68% [at 78.8 µM] (inactive).
With `OCCOc1cccc(OCCO)c1`, the “activation” value was 2.24% (inactive).
Regarding `Cc1cc(SC2=C(O)C[C@@](CCc3ccc(N)cc3)(C(C)C)OC2=O)c(C(C)(C)C)cc1CO`, the “activation” value is -6.34% (inactive).
Consider `CC(=O)Nc1ccn(C2COC(COC(=O)c3ccccc3)O2)c(=O)n1` (stereo not given), for which the “activation” value was -2.58% (inactive).
On to `CCCCCCCCCCCCSCCOCCO`, for which the “activation” value was -2.11% (inactive).
`O=C(OCCOCCOCCOC(=O)c1ccccc1)c1ccccc1`: the “activation” value was -5.49% (inactive).
Under `CCCCCCCCCCCCCCCCN` stands -1.01% (inactive).
To `CCC1=C(C)CN(C(=O)NCCc2ccc(S(=O)(=O)NC(=O)NC3CCC(C)CC3)cc2)C1=O` (stereo not given) belongs -2.12% (inactive); to `CCCC1CCOC(C)S1` (stereo not given), -0.0247% (inactive); to `COc1ccnc2c1CCCCC2S(=O)c1nc2ccccc2[nH]1` (stereo not given), -0.653% (inactive).
To `[O-][n+]1ccc(Cl)cc1` belongs -0.0898% [at 78.8 µM] (inactive).
